Bioassay records deposited in PubChem by The Scripps Research Institute Molecular Screening Center.
Shown are actives, neighbours in structure and some others; about 2.3% of the full set was active somewhere.
CHO-K1 Ca antag: nonselective inhibitor or artifact in parental CHO-K1 cells | ATP-induced calcium, Fluo-8 fluorescence | inhibition, % at 3 µM | hit rate 0.6% among 360,000 | AID 602250;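 active = inhibition above a per-plate cutoff, the plate's mean sample inhibition plus 3 SD, cut at about 24% in these data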;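 also: 0% = DMSO plus EC80 ATP and 100% = DMSO alone without ATP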
CHO-K1 Ca PAM: nonselective activator or artifact in parental CHO-K1 calcium assay; ATP EC20, Fluo-8 calcium fluorescence; 0% at ATP EC20, 100% at ATP max; activation, % at 3 µM; hit rate 0.02% among 360,000; AID 602247;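 active = activation above the run cutoff, the mean activation of all test compounds plus 3 SD, cut at about 40% in these data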;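 also: peak over basal fluorescence ratio in a 140 s read after ATP addition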
CHRM1 agonist: agonists of human M1 muscarinic receptor. P11229. CHO-K1 hM1, Fluo-8 calcium fluorescence, agonist mode; 0% DMSO, 100% acetylcholine EC100. activation, % at 3 µM. hit rate 0.33% among 360,000. AID 588814;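 active = activation above the run's mean compound activation plus 3 SD, cut at about 16% in these data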;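 also: peak over basal fluorescence ratio within a 140 s kinetic read after compound addition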
Target sequence (P11229 whole entry, looked up): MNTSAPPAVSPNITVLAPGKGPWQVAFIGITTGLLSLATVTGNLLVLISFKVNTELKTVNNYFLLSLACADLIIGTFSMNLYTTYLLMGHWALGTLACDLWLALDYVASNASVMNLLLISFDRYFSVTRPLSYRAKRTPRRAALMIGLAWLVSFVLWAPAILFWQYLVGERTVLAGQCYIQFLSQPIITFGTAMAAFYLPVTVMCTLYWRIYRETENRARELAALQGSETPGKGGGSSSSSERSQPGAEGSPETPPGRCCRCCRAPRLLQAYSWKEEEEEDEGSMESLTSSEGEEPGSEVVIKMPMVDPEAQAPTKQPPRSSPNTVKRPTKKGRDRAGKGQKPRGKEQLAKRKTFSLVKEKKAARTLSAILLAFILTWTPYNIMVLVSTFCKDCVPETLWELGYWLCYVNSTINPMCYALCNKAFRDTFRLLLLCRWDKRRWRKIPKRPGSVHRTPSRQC
M1 ag parental: counter-screen for M1 agonists: effect in parental CHO-K1 cells | Fluo-8 calcium fluorescence; scaled to maximal ATP response, vehicle zero | activation, % at 3 µM | hit rate 0.48% among 360,000; in the data active = activation above about 15%;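 also: untransfected CHO-K1 host cells lacking M1 receptor as counterscreen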
M1 antag: antagonists of human M1 muscarinic receptor | CHO-K1 hM1, Fluo-8 calcium fluorescence, ACh EC80 antagonist | inhibition, % at 3 µM | hit rate 1.3% among 360,000 | AID 588852;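 active = percent inhibition above its own plate's cutoff, namely the mean of that plate's compound wells plus 3 SD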;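 also: peak over basal fluorescence ratio during 140 s after agonist addition; 0% = ACh EC80 plus DMSO and 100% = DMSO alone without agonist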
M1 PAM: potentiates human M1 receptor response to acetylcholine; P11229; CHO-K1 hM1, Fluo-8 calcium fluorescence, ACh EC20; 0% = ACh EC20, 100% = maximal ACh; activation, % at 3 µM; hit rate 0.088% among 360,000; in the data active = activation above about 19%, passing the limit was not always enough
* = called active by the depositor; . = no result given.

SMILES	CHO-K1 Ca antag	CHO-K1 Ca PAM	CHRM1 agonist	M1 ag parental	M1 antag	M1 PAM
O=C(Nc1ccc(Br)cc1)c1cc(-c2ccncc2)nc2ccccc12	-7	10	-6	2	-8	3
CC(/C=C/c1cccc([N+](=O)[O-])c1)=N\NC(=O)c1ccncc1	-1	1	-6	0	-3	9
CCOC(=O)N1CCN(CCC(=O)Nc2cccc(Cl)c2C)CC1	-4	6	52*	1	39*	-27
CCN(CC)C(=O)C1=C(C)N(Cc2ccc(OC)cc2)C(=O)C(CC(=O)NC(c2ccccc2)c2ccccc2)C1 (stereo unspecified)	-18	13	-5	1	-9	13
Cc1nc(CN2CCN(Cc3nc(C(c4ccccc4)c4ccccc4)no3)CC2)cs1	3	6	-13	0	65*	-32
O=C(COC(=O)c1ccc(Cl)c(S(=O)(=O)N2CCCCC2)c1)NCCc1ccccc1	25*	-24	3	0	-9	12
Cc1cc(C)c[n+](CC(=O)c2cc3ccccc3oc2=O)c1	2	-4	-7	0	93*	-22
COC(=O)C1Cc2ccccc2CN1S(=O)(=O)c1ccc(F)cc1 (stereo unspecified)	-1	-4	-8	0	8	-12
O=C(NCCc1ccc(F)cc1)Nc1ccc([N+](=O)[O-])cc1	18	-11	1	15	28	-9
CSCC[C@H](N)C(=O)N1CCC(C(=O)N[C@H](C(=O)NCc2ccccc2F)C(C)C)CC1	13	4	-4	0	-15	7
COc1cccc(-c2c(C(=O)N/N=C(\C)c3ccc(Cl)s3)nnn2-c2nonc2N)c1	-3	7	22*	2	-4	13
O=C(NNS(=O)(=O)c1ccc2ccccc2c1)C1CCN(Cc2ccccc2)CC1	2	2	-5	1	85*	-22
Cn1c(CNC(=O)c2ccco2)nnc1SCCOc1ccccc1	-6	2	-2	1	-10	9
Cc1nnsc1C(=O)Nc1ccc(S(=O)(=O)N2CCCC(C)C2)cc1 (stereo unspecified)	-11	-10	3	8	-5	-2
C#CC[N+](C)(C)CCCCCCCCCC	0	20	-8	0	21	-17
CCN(CC1CCCN(CCc2cccc(OC)c2)C1)C(=O)c1ccoc1C (stereo unspecified)	14	-1	-6	11	7	-5
O=S(=O)(c1ccc(Cl)nc1)N1CCC(Cc2ccccc2)CC1	-15	7	-2	1	-12	7
Cc1ccsc1C(=O)C1CCCN(Cc2cc(F)ccc2-n2cccn2)C1 (stereo unspecified)	-17	1	-6	2	0	-2
COc1ccccc1/C=C/C(=O)NC(=S)NCC1CCCO1 (stereo unspecified)	2	4	-3	5	35*	-12
COc1ccc2c(c1OC)C(=O)N1c3ccccc3C(=O)N(c3ccccc3F)C21 (stereo unspecified)	9	13	3	6	39*	-12
O=C(O)c1cccc(NC(=O)c2cccc(S(=O)(=O)N3CCc4ccccc43)c2)c1	1	-13	-1	0	-1	1
O=C(CN1C(=O)NC2(CCCCC2)C1=O)NCc1cccs1	4	6	-1	0	-9	4
c1ccc(COc2ccc(OCCCN3CCCCC3)cc2)cc1	19	-7	-5	2	50*	-26
CCOC(=O)C1(CC)NC(c2ccc(OC)cc2OC)C2C(=O)N(C)C(=O)C21 (stereo unspecified)	-3	3	-3	4	11	-4
CCN(CC)S(=O)(=O)c1cccc(C(=O)NCC(c2ccccc2)N(C)C)c1 (stereo unspecified)	-8	-8	-15	0	55*	-36
SMILES	CHO-K1 Ca antag	CHO-K1 Ca PAM	CHRM1 agonist	M1 ag parental	M1 antag	M1 PAM
Cc1sc2cc(-c3cccc([N+](=O)[O-])c3)c(-c3cccc([N+](=O)[O-])c3)c[n+]2c1C	-6	11	-10	0	32*	-22
Cc1ccc2c(C)c(C)c(=O)n(C)c2c1	-10	6	-1	0	-2	-4
COc1cc(C2NC(=O)NC(C)=C2C(=O)OCC2CCCCC2)ccc1O (stereo unspecified)	-8	8	4	20*	-10	8
Cc1ccccc1C(=O)OCc1cnc(Cl)s1	-12	12	-4	1	-1	7
c1csc(CNc2nc(NCC3CCCCC3)c3sccc3n2)c1	23	14	7	14	24	-14
CC(C)N(C(=S)NCc1ccccc1)C(C)C	26*	-6	-5	0	13	-7
COc1ccc(N=Cc2c(O)c3ccccc3n2C(C)=O)cc1	-4	3	-4	0	-5	4
CC[n+]1ccccc1/C=C/c1ccc(N(C)C)cc1	3	19	-6	3	-6	7
O=C(c1ccc(-c2nc3ccccc3s2)o1)N1CCN(c2ccccc2O)CC1	30*	-9	-3	1	11	-2
CC1(C)NC(=O)N(CC(=O)N2CCN(c3ccc([N+](=O)[O-])cc3)CC2)C1=O	-19	-12	-6	1	13	-10
CN(CCCN1CCCCC1)C(=O)c1cc(COc2ccc(F)cc2F)on1	-5	5	-7	0	38*	-21
O=C(COc1cccnc1[N+](=O)[O-])Nc1ccc2c(c1)CCC2	1	-22	-4	1	36*	-20
COC(=O)CSc1nnc2n(C3CCCCC3)c(=O)c3c4c(sc3n12)CCCC4	-13	3	-4	0	-1	-8
CCN(CC)c1ccc(C2C(C(=O)OCCOC(C)C)=C(C)NC3=C2C(=O)CCC3)cc1 (stereo unspecified)	19	-8	-6	0	90*	-23
COc1cc(C)ccc1OCc1cc(C(=O)NC2CCOCC2)no1	-6	10	-3	0	-7	4
COc1ccc(NC2=NCC(Cc3ccc(Br)cc3)S2)cc1 (stereo unspecified)	-4	23	-10	9	79*	-26
O=C(Nc1ccc(COc2ccccc2)cc1)Nc1cccc(C(=O)O)c1	-7	2	-1	0	-14	9
CC(Oc1ccc2c(-c3ccccc3)cc(=O)oc2c1)C(=O)NC(Cc1c[nH]c2ccc(O)cc12)C(=O)O (stereo unspecified)	27*	-15	-1	3	9	-10
O=C(c1ccc2c(c1)OCO2)C1CCCN(Cc2ccc3nsnc3c2)C1 (stereo unspecified)	-18	-10	-8	1	78*	-27
Cc1cc2c(NCCc3ccccc3)ncnc2s1	24*	-16	4	12	24	-5
